An excerpt weighted towards active compounds, which were near 7.1% of everything screened.
ATXN2 expr inh = reduces ATXN2 reporter expression in HEK-293 cells; HEK-293 ATXN2-luciferase reporter, luminescence, 24 h; Potency, µM (titrated, usually from 57 µM), for inactives: at the highest dose activity change, negative = inhibition, usual class: inhibitors; 360,000 compounds, 0.72% hits; AID 1745845; further: potency means the concentration at half of the fitted maximal effect; on the % scale 0 is the no-effect control and ±100 the full control effect; nearly all actives have a fitted effect of over 55% in size
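ATXN2-luciferase reporter cells (luciferase flanked by upstream and downstream ATXN2 gene portions) were treated 24 h at 37 °C with compounds at up to 57 uM. SteadyGlo luminescence gave expression; GF-AFC fluorescence gave viability.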
MCF10A rereplic = DNA re-replication induction in MCF 10a cells; Potency, µM (doses to about 46.1 µM), for the others: top-dose activity, positive = re-replication, actives largely listed as activators; MCF 10A DNA re-replication, Hoechst nuclear intensity, 48 h; AID 624296; 350,000 compounds, 2.9% hits; further: potency means the concentration at half of the fitted maximal effect; % of control where 0% means no effect; nearly all actives have a fitted effect of over 50% in size
SW480 rerep = induces DNA re-replication in SW480 colon adenocarcinoma cells | SW480 DNA re-replication, Hoechst DNA content imaging, 48 h | Potency, µM (top dose mostly 46.1 µM), for the others: at the highest dose re-replication activation, usual class: activators | 340,000 compounds, 1.8% hits | AID 624297; further: potency means the concentration at half of the fitted maximal effect; % of control where 0% means no effect; nearly all actives have a fitted effect of over 55% in size
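DNA re-replication was detected as more nuclei of elevated Hoechst intensity after 48 hr exposure to compound (23 nL pinned per well of 250 cells).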
PINK1 modulator = changes PINK1 expression; PINK1 immunofluorescence, high-content cytometry, 24 h; Potency, µM (highest dose often 76.6 µM), without a hit: at the top dose activation (PINK1 increase), usual class: activators; 410,000 compounds, 0.2% hits; AID 624263; active means well fitted activation curve with a large enough effect; inconclusive means small, poorly fitted or top-dose-only effect; cell line not stated here; further: potency means the concentration at half of the fitted maximal effect; % of control where 0% means no effect; nearly all actives have a fitted effect of over 65% in size
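Stable cell line, 250 cells/well, 12 h attachment; compounds pinned at 5 concentrations, 24 h; CCCP control. Fixed with nuclear dye, primary antibodies 12 h at 10 degrees C, secondary plus cell stain; laser-scanning cytometer read.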
ATXN viability = cell viability loss in ATXN counter-screen; S2 cells (HEK-293 line with an ATXN2-luciferase reporter) viability, CellTiter-Fluor protease fluorescence, 24 h; Potency, µM (top dose mostly 56.7 µM), hits mostly cytotoxic; 400,000 compounds, 0.49% hits; AID 651635; further: potency means the concentration at half of the fitted maximal effect; nearly all actives have a fitted effect of over 40% in size
IL-1B inflam inh = blocks inflammasome-driven IL-1 beta release; THP-1 LPS/ATP IL-1B secretion, AlphaLISA, 16 h; stronger effect = lower value; activity change, % at 57.5 µM; 360,000 compounds, 4.7% hits; in the data active means activity change below about -50%; inconclusive means mostly about -30% to -49%; further: on the % scale 0 is the no-effect control and ±100 the full control effect
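Secreted IL-1B measured by AlphaLISA bead assay after 16 h compound exposure of THP-1 cells; compounds (final up to 57.5 uM) added 1 h before LPS (250 ng/mL) and ATP (1.25 mM) stimulation; lower signal means less secretion.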
* marks the source's active call; other numbers are inactive results; i = inactive; ? = inconclusive; nt = not tested or not shown; [ ] = remark or other dose. Unless noted, the call rests on the fitted dose curve; in most records, active means well fitted curve in the direction sought with a large enough effect; inconclusive means small, poorly fitted or top-dose-only effect, or another doubt; inactive means no such curve, though single readings can be large; an effect the other way counts as inactive or inconclusive.

SMILES	ATXN2 expr inh	MCF10A rereplic	SW480 rerep	PINK1 modulator	ATXN viability	IL-1B inflam inh
Cc1cc2cc(C(c3nnnn3Cc3ccco3)N3CCc4ccccc4C3)c(=O)[nH]c2cc1C (centres undefined)	-21.1%	13.9%	-2.8%[9.22 µM]	1.0%	i	-57.7*
COc1ccccc1C(=O)Nc1ccc(C(=O)OCc2cc(=O)n3nc(C)sc3n2)cc1	nt	nt	nt	-0.5%	nt	nt
COc1cccc(-c2nc(N3CCN(C)CC3)c3ccccc3n2)c1O	?	?	21.6%	-1.9%	i	-98.2*
Oc1ccc(-c2nc3ccccc3nc2-c2ccccc2)cc1	11.7%	19.1%	-0.4%	0.5%	i	-64.7*
O=C(COc1ccc(Cl)cc1)NCC(c1ccco1)S(=O)(=O)c1ccc(Cl)cc1 (centres undefined)	nt	nt	nt	0.4%	nt	nt
Cc1ccc(C(=O)NCCc2ccc(Cl)cc2)cc1-n1c(C)nc2cccnc21	nt	nt	nt	-1.1%	nt	nt
Cc1ccc(C(=O)NC(NC(=S)Nc2ccc(S(N)(=O)=O)cc2)C(Cl)(Cl)Cl)cc1 (centres undefined)	4.8%	8.7%	1.5%	?	i	-76.3*
Cc1ccc(CSC2=NCCN2C(=O)c2ccc([N+](=O)[O-])cc2)cc1	-14.3%	-1.7%	-2.9%	0.7%	i	33.9
COc1ccc(OC)c(-c2cc(Cl)c3c(c2)CC(CNC(=O)c2cccnc2SC)O3)c1 (centres undefined)	nt	nt	nt	-0.4%	i	nt
C(#CCN1CCCC1)CC(c1ccccc1)c1ccccc1	?	13µM*	4.4%	5.4%	?	-63.9*
COc1ccc(-c2ccc(/C=C3/C(=N)N4C(C)=CSC4=NC3=O)o2)c([N+](=O)[O-])c1	-33.9%	20.6µM*	8.9%	?	?	-3.9
O=C1/C(=C/c2ccc(F)cc2)SC(=S)N1CC(=O)N1CCCCC1c1cccnc1 (centres undefined)	nt	-4.0%	-10.6%	2.0%	?	18.2
COc1ccc(CCC(C)NCc2ccccc2OC)cc1 (centres undefined)	-15.3%	3.8%	?	0.9%	i	-81.6*
OC1(c2ccc3c(c2)CN(Cc2nccs2)CCO3)CCN(c2ccccc2F)CC1	nt	nt	nt	-0.3%	i	nt
COc1ccc(C(=O)c2oc3ccc(OC)cc3c2N)cc1	138.1%	25.9µM*	6.4%	-0.4%	i	?
Cc1nn(Cc2ccc(Cl)c(Cl)c2)c(C)c1NC(=O)c1sc2ccccc2c1Cl	-32.6%	?	1.1%	8.9%	?	-9.2
O=C(/C=C/c1ccco1)c1cccnc1	nt	4.3%	-5.2%	3.1%	i	-21.6
Cc1c(C(=O)N2CCCCC2c2cccnc2)sc2ncnc(NCc3cccs3)c12 (centres undefined)	nt	nt	nt	3.6%	i	nt
Cc1cccc2cc(CN(C(=O)c3ccc(N4CCCCC4)cc3)C3CC3)c(N3CCC(O)CC3)nc12	nt	nt	nt	0.3%	i	nt
CCOC(=O)C1CCCN(Cc2cn3c(-c4cccc(Br)c4)nnc3s2)C1 (centres undefined)	3.8%	nt	nt	1.6%	i	nt
COc1cccc(C2c3[nH]c4ccccc4c3C[C@H]3C(=O)N(C4CCN(Cc5ccccc5)CC4)CC(=O)N23)c1 (some centres undefined)	-36.7%	16.8%	?	1.7%	i	-57.9*
Cc1nn(-c2ccccc2)c2c1C(O)CC(C)(C)C2 (centres undefined)	-8.1%	-1.0%	-10.3%	1.2%	i	-22.0
Fc1ccc(-n2nnnc2-c2cnc(-c3cccs3)nc2C(F)(F)F)cc1	?	14.6µM*	?	10.3%	?	-80.5*
Cc1nc(SCC(=O)NC2CCCC2)c2c(C)c(C)sc2n1	-22.1%	?	-0.1%	3.9%	i	9.7
N#Cc1c(Oc2ccc3ccccc3c2)sc(C(=O)c2ccccc2)c1N	?	?	11.6%	1.8%	i	-107.0*
SMILES	ATXN2 expr inh	MCF10A rereplic	SW480 rerep	PINK1 modulator	ATXN viability	IL-1B inflam inh
CCNc1nc(N)c(C(=C(C#N)C#N)c2ccccc2)s1	23.4%	20µM*	?	-1.3%	i	-74.7*
C/C(=N/NC(=O)c1ccccn1)c1ccncc1	9.0%	-9.7%	-5.0%	2.2%	i	-5.6
NC(N)=N/N=C/c1ccc2cccc(OCc3ccccc3)c2n1	29.9µM*	?	-2.2%[9.22 µM]	-1.1%	?	-96.0*
CCCC(=O)OCCNc1cc(Sc2nccn2C)c2nonc2c1[N+](=O)[O-]	20µM*	?	19.8%	1.4%	nt	-101.1*
CCC(C=C[C@@H]1OC(=O)C=C[C@H]1C)=C[C@H](C)CC=CC(C)=C[C@@H](C)C(=O)[C@@H](C)[C@H](O)[C@@H](C)CC(C)=CC(=O)O	0.128µM*	nt	nt	nt	nt	nt
C=CCn1c(CNc2ccccc2)nnc1SCC(=O)N/N=C/c1ccccc1O	17.8µM*	42.9%	?	0.1%	i	78.3
CC1(Cc2ccc(C(F)(F)F)o2)C(=O)Nc2cc(-c3ccc(F)cc3F)ccc21 (centres undefined)	?	nt	nt	0.1%	?	-64.3*
Cc1cccc(-c2nc(NCCCN(C)C)c3ccccc3n2)c1	-33.4%	-0.4%	0.0%	-0.8%	i	-85.8*
CCCn1cc(S(=O)(=O)c2cccc(Cl)c2)c(=O)c2cc(F)c(N3CCCC3)cc21	nt	nt	nt	23.0%	nt	nt
COc1ccc(C2c3c(-c4c(C)cc(C)cc4O)n[nH]c3C(=O)N2Cc2ccco2)cc1 (centres undefined)	?	nt	nt	-0.1%	17.8µM*	nt
CCOC(=O)C1CCCN(C2=NC(=O)/C(=C/c3ccc(OC)c(OC)c3)S2)C1 (centres undefined)	nt	-1.6%	4.5%	0.8%	i	17.2
CCc1cccc(C)c1NC(=S)NCc1ccc2[nH]c(C)cc2c1	0.0%	-1.2%	13µM*	1.5%	i	-29.5
COc1ccc(NC(=O)C2CCCN2S(=O)(=O)c2ccc3c(c2)CCCC(=O)N3)cc1Cl (centres undefined)	-3.4%	nt	nt	0.0%	i	nt
O=C(CSC1CS(=O)(=O)c2cc([N+](=O)[O-])ccc21)NNC(=O)c1ccccc1 (centres undefined)	10.9%	?	9.2µM*	-0.6%	i	-8.3
COc1ccc(C(=O)N/N=C\C(C)=C\c2ccccc2)cc1OC	-19.0%	?	6.2%	6.6%	i	-94.4*
COc1ccc2c(C)c(Cl)c(=O)oc2c1	-8.2%	0.0%	0.5%	1.3%	i	-5.1
O=C1CC(N2CCCCCC2)C(=O)N1c1ccc2c(c1)OCO2 (centres undefined)	1.8%	14.6µM*	-0.6%	nt	i	-6.0
